The list is not random: actives were taken first. Their share in the collection is about 2.4%.
ATXN viability: Viability Counterscreen for Primary qHTS for Inhibitors of ATXN expression; Potency, µM (titrated, usually from 56.7 µM), hits mostly cytotoxic; S2 cells (HEK-293 line with an ATXN2-luciferase reporter) viability, CellTiter-Fluor protease fluorescence, 24 h; actives 0.49% (n = 400,000); AID 651635, 2014; also: nearly all actives have a fitted effect of over 40% in size
TGFb inhibitor: qHTS for Inhibitors of TGF-b; AID 588855, 2011; actives 1.2% (n = 410,000); Potency, µM (titrated, usually from 46.1 µM), for the others: at the top dose activity, negative = inhibition, usual class: inhibitors; HepG2 CAGA-GFP TGF-b/SMAD3 reporter, GFP fluorescence, 18 h; TGF-beta stimulated, 500 pg/mL final; also: % is scaled to controls: 0 for no effect and ±100 for the full control effect; nearly all actives have a fitted effect of over 65% in size
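Read-out: total well GFP (ex488/em500-530) summed from mean per-cell fluorescence. Cells: HEPG2 CAGA-GFP, 1% FBS DMEM, 18 h at 37 degrees C with 500 pg/mL final TGF-beta. Unstimulated wells served as the full-inhibition control; stimulated DMSO wells = 0%.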
ATXN2 expr inh: Primary qHTS for Inhibitors of ATXN expression; HEK-293 ATXN2-luciferase reporter, luminescence, 24 h; Potency, µM (doses to about 57 µM), for inactives: at the highest dose activity change, negative = inhibition, usual class: inhibitors; actives 0.72% (n = 360,000); also: % is scaled to controls: 0 for no effect and ±100 for the full control effect; nearly all actives have a fitted effect of over 55% in size
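qHTS (up to 57 uM final) was run with 24 h compound exposure of reporter cells at 37 °C. Each well was multiplexed: SteadyGlo luminescence measured ATXN2-luciferase expression after a fluorogenic Gly-Phe-AFC viability readout (25 uM final).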
Apoferritin bind: qHTS Assay for Identification of Novel General Anesthetics. actives 0.074% (n = 350,000). apoferritin/1-aminoanthracene competitive binding, fluorescence. Ferritin light chain (Equus caballus), P02791. Potency, µM (titrated, usually from 77.5 µM), inactives show top-dose activity change, negative = displacement, actives largely listed as inhibitors; also: % is scaled to controls: 0 for no effect and ±100 for the full control effect; nearly all actives have a fitted effect of over 20% in size
Target sequence (P02791 2-175 limits assumed): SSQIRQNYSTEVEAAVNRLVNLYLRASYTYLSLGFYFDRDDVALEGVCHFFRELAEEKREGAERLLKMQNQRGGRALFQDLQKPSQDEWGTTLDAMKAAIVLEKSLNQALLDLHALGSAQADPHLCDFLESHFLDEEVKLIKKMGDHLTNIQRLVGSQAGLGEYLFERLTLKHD
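Probe: 1-aminoanthracene (50% saturated, PBS). Protein: horse-spleen apoferritin, 10 uM. Incubation: 10 min, room temperature. Detection: 380 nm excitation, 535 nm emission. Analysis: normalized response, four-parameter Hill.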
HepG2 viability: qHTS for Inhibitors of TGF-b: Cytotox Counterscreen; HepG2 CAGA-GFP viability, ATP luminescence, 18 h; Potency, µM (titrated, usually from 46.1 µM), without a hit: at the top dose activity change, negative = cytotoxicity, actives largely listed as cytotoxic; actives 0.76% (n = 410,000); AID 588856, 2011
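HepG2 CAGA-GFP cells (1000/well, DMEM with 1% FBS) received compound, then TGF-beta at 500 pg/mL final, and were incubated 18 hours at 37 degrees C. Viability was read by CellTiter-Glo luminescence. Media-only wells were set as complete cell-killing and DMSO as no toxicity.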
The depositor's hits bear a star; i = inactive; ? = inconclusive; . = not tested or not shown; [ ] = another dose, or the depositor's remark. Calls follow the shape of the dose curve; as a rule, active = well fitted curve in the direction sought with a large enough effect; inconclusive = small, poorly fitted or top-dose-only effect, or another doubt; inactive = no such curve, though single readings can be large; an effect the other way counts as inactive or inconclusive. Potency is read from the fitted curve at half-maximal effect.

SMILES	ATXN viability	TGFb inhibitor	ATXN2 expr inh	Apoferritin bind	HepG2 viability
CCN1C(Br)=CCc2ccccc21	.	1%	.	.	0%
COc1ccc(C(=O)/C=C/C(=O)N(Cc2ccccc2OC)C(C(=O)NC2CCCCC2)c2ccncc2)c(O)c1 (stereo not drawn)	.	?	24µM*	?	9%
CCCC(=O)NC(c1ccccc1)c1ccc2cccnc2c1O (stereo not drawn)	i	?	14µM*	-18%	-25%
NS(=O)(=O)c1ccc(CCNC(=O)c2ccc(Cl)s2)cc1	i	-19%	-26%	-1%	-4%
COc1ccccc1[C@H]1C(c2cccc(Cl)c2)=NN(c2ccccc2)[C@@H]1CO	.	13µM*	?	685%[110 µM]	13µM*
COc1ccc(CC2=C(O)c3ccccc3C(=O)C2=O)cc1	i	-12%	-7%	3%	-2%
COc1ccc2c(c1)CC(C(=O)Nc1ccc(OC)cc1OC)CO2 (stereo not drawn)	i	0%	-7%	2%	-13%
CCCCC(=O)NC(c1ccccc1Cl)c1ccc2cccnc2c1O (stereo not drawn)	?	?	2.8µM*	-6%	-33%
CCOC(=O)/C(=C\c1ccc(OC(F)F)cc1)C1=Nn2c(nnc2-c2ccc(Cl)cc2)SC1	?	4µM*	?	-18%	2.5µM*
Cc1ccc(-c2nnc3ccc(SCC(=O)c4ccccc4)nn23)cc1	.	8%	.	.	11%
COCCN1CCN(C(=O)c2cnn(-c3nccc(-c4ccco4)n3)c2C2CC2)CC1	i	.	.	.	.
C/C(=N\NC(=O)CCCNc1ccc(C)cc1)c1ccccn1	i	5%	28µM*	-11%	2%
C=CCOC(=O)C1=C(C)NC(SCC)=C(C#N)C1c1ccc(Cl)cc1 (stereo not drawn)	?	13µM*	16µM*	88%	-86%
Cn1c(=O)n(-c2ccc(C(C)(C)C#N)cc2)c2c3cc(-c4cnc5ccccc5c4)ccc3ncc21	.	?	?	.	-15%[92.2 µM]
O=C(C#Cc1ccccc1)c1ccccc1	?	10µM*	.	.	13µM*
CC(=O)NC(c1ccco1)c1cc(Cl)c2cccnc2c1O (stereo not drawn)	?	?	8.9µM*	.	-37%
COc1ccc(CCNc2ncnc3c2oc2ccccc23)cc1OC	.	?	28µM*	-13%	-41%
C#CCCc1ccccc1/C=[N+](/C)[O-]	i	16µM*	-7%	.	-94%
CCN1/C(=C\C(=S)Nc2ccccc2)Sc2ccccc21	?	11µM*	-31%	?	-33%
C=CCC1(O)C=CCC2C3C4C(OC(C)(C)C)C2C1C34 (stereo not drawn)	.	.	.	-5%[15.3 µM]	.
COc1ccc(-c2nc3c4ccccc4ccn3c2Cc2cccc(Cl)c2)cc1OC	?	-29%	24%	.	-20%
COc1ccc(CNc2nc3ccccc3n2Cc2ccc(Cl)cc2)cc1OC	i	14µM*	-26%	-5%	-36%
O=S(=O)(N[C@H](CO)c1ccccc1)c1ccc(Br)cc1F	i	-12%	-4%	.	10%
CCc1ccc2oc(-c3ccc(NC(C)=O)cc3)nc2c1	?	0%	90%	?	-12%
CCN(CC)CC(=O)OCC(=O)[C@@]1(O)CC[C@H]2[C@@H]3CCC4=CC(=O)CC[C@]4(C)[C@H]3[C@@H](O)C[C@@]21C	i	.	-6%	.	.
COc1ccccc1N1CCN(CC(O)COc2ccc(C)cc2C(C)(C)C)CC1 (stereo not drawn)	.	?	.	-13%	16µM*
CN(C)CCCCCCNc1nccc(N2CCN(C)CC2)n1	.	3%	.	.	-38%
CCOc1ccc2nc(NC3=NC(C)(C)C=C(C)N3)nc(C)c2c1	?	?	?	?	-33%
Cc1cc(OC(C)C(=O)NNC(=O)Nc2ccc(F)cc2F)cc(C)c1Cl (stereo not drawn)	i	16µM*	9%	?	-31%
